Assay outcomes: PubChem BioAssay, several laboratories
COUP-TFII inh – inhibitors of human COUP-TFII (NR2F2); P24468; HEK293T NGFI-A luciferase reporter, luminescence; inhibition, % at 8.6 µM; hit rate 0.7% among 370,000; AID 686940;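 active = inhibition above a per-plate cutoff, mean inhibition of test wells between control levels plus 3 SD, cut at about 38% in these data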;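 also: cells cotransfected with COUP-TFII expression vector driving the NGFI-A reporter; 0% = median of COUP-TF2 test wells and 100% = reporter-only cells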
Target sequence (P24468 whole entry, looked up): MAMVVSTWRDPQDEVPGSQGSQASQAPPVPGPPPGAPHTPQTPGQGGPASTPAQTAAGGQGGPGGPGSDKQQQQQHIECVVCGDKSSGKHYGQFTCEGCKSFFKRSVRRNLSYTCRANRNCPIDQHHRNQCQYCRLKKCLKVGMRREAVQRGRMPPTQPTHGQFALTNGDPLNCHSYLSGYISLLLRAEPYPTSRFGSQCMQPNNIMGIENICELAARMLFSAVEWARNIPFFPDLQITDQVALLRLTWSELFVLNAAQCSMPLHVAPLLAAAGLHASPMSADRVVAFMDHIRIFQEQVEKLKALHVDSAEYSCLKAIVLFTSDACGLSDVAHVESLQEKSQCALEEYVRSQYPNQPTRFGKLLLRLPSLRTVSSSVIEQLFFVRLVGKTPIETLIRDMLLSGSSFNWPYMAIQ
LRH-1 inv ag – suppresses constitutive activity of human LRH-1. O00482. HEK293T StAR-luciferase reporter, LRH-1 transfected, 24 h. inhibition, % at 3.6 µM. hit rate 0.13% among 360,000. AID 602396;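 active = inhibition above the mean inhibition of all tested compounds plus 3 SD, cut at about 73% in these data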;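 also: 0% = DMSO wells and 100% = reporter-only cells lacking LRH-1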
Gli-Sufu antag – Gli-Sufu pathway antagonism | Sufu-KO-LIGHT fibroblasts, Gli luciferase reporter luminescence | inhibition, % at 5 µM | hit rate 0.74% among 340,000 | AID 588413;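 active = inhibition above about 55%, limit read from the data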;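 also: 0% = DMSO-treated cells and 100% = wells with medium but no cells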
NCOA1 inh – inhibits human SRC1 coactivator | Q15788 | HEK293 GAL4-SRC1 luciferase reporter, luminescence | inhibition, % at 3.6 µM | hit rate 0.12% among 360,000 | AID 588354;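 active = inhibition above the campaign mean plus 3 SD, with each screening campaign given its own cutoff, cut at about 60% in these data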;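 also: 0% = DMSO treated cells and 100% = gossypol at 36 µM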
SRC2 inh – inhibits human steroid receptor coactivator 2 | Q15596 | HEK293 GAL4-SRC2 luciferase reporter, luminescence | inhibition, % at 9 µM | hit rate 0.17% among 370,000 | AID 651957;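 active = inhibition above the mean inhibition of all tested compounds plus 3 SD, set per campaign, cut at about 52% in these data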;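 also: 0% = DMSO treated cells and 100% = cells given Gossypol at 36 µM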
NCOA3 inh – human NCOA3 inhibition | Q9Y6Q9 | AID 588352 | hit rate 0.17% among 360,000 | inhibition, % at 3.6 µM | HEK293 GAL4-SRC3 luciferase reporter, luminescence;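 active = inhibition above a per-campaign cutoff, the mean of all compounds plus 3 SD, cut at about 60% in these data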;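 also: 0% = DMSO-treated cells and 100% = gossypol-treated cells at 36 µM; higher means less SRC3-driven luciferase light from the GAL4 reporter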
Gli antag conf – confirmation of Gli-SUFU pathway antagonists. hit rate 40% among 2,500. shares compounds with Gli-Sufu antag. Sufu-KO-LIGHT cells, Gli luciferase reporter, luminescence. AID 602428. inhibition, % at 5 µM;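 active = mean inhibition at 5 µM reaching about 45%, limit read from the data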;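 also: plate controls were DMSO-treated cells for no effect and wells lacking cells for full effect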
SufuKO cytotox – cytotoxicity counter-screen for Gli-SUFU antagonists; cytotoxicity, % at 5 µM; hit rate 32% among 2,500; Sufu-KO-LIGHT cells cytotoxicity, ATP luminescence; shares compounds with Gli-Sufu antag;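 active = mean cytotoxicity at 5 µM above about 25%, limit read from the data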;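 also: cells exposed to compound overnight for roughly 16 to 18 hours; plate controls were DMSO wells with cells for no effect and medium without cells for full effect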
Wnt3a cs – inhibits Wnt3a reporter, counter-screen for Gli-SUFU antagonists. shares compounds with Gli-Sufu antag. Wnt-LIGHT cells, Wnt3a-driven luciferase reporter, luminescence. inhibition, % at 6.25 µM. hit rate 20% among 2,500. AID 651995;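 active = mean inhibition above about 25%, limit read from the data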
VP16 Luc counter – counter-screen for COUP-TFII antagonists: inhibitors of VP16; shares compounds with COUP-TFII inh; HEK293 Gal4-VP16 luciferase reporter, luminescence; inhibition, % at 8.5 µM; hit rate 25% among 2,500; in the data active = inhibition above about 13%
NR2F2 inh conf – confirmation of human COUP-TFII (NR2F2) inhibitors; shares compounds with COUP-TFII inh; HEK293 NGFI-A luciferase reporter, luminescence; inhibition, % at 8.5 µM; hit rate 45% among 2,500; AID 687008;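 active = mean inhibition over three repeats above a set limit taken from the earlier primary screen, cut at about 38% in these data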;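 also: 100% = cells given the luciferase reporter alone without the COUP-TF2 vector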
The depositor's hits bear a star; . = no result given. A selection: hits, their analogues and other compounds. The true share with any hit is near 1.3%.

SMILES	COUP-TFII inh	LRH-1 inv ag	Gli-Sufu antag	NCOA1 inh	SRC2 inh	NCOA3 inh	Gli antag conf	SufuKO cytotox	Wnt3a cs	VP16 Luc counter	NR2F2 inh conf
Cc1ccc2oc(=O)c3cnn(CC(=O)NC4CCC(C)CC4)c3c2c1 (stereo unspecified)	2	21	54	-26	0	2	21	17	-18	.	.
CCCOc1ccc(Br)cc1CSC(=N)N	54*	44	61*	17	26	39	56*	27*	18	15*	49*
C=CCn1c(O)c(N=NC(=S)Nc2ccccc2F)c2cc(S(=O)(=O)N3CCOCC3)ccc21	49*	-2	64*	7	14	17	56*	29*	-23	-2	28
CCOc1ccc(-n2c(SCC(=O)Nc3ccc4c(c3)c3ccccc3n4CC)nnc2-c2cccnc2)cc1	7	.	.	.	11	.	.	.	.	.	.
CC(C)(N[C@@H](Cc1ccccc1)C(=O)NCCCc1ccccc1)C(=O)NCc1ccccc1	-3	.	.	.	.	.	.	.	.	.	.
CCN(CC)S(=O)(=O)c1cccc(NC(=O)CNc2cccc(S(=O)(=O)N3CCCC3)c2)c1	64*	44	73*	3	23	26	75*	38*	21	6	65*
O=C(O)c1ccc(N/N=C/c2ccc3nccnc3c2)cc1	67*	41	55*	37	68*	62*	59*	35*	101*	17*	59*
COc1ccc(COc2ccccc2C(=O)NCc2ccccc2)cc1F	41*	5	53	12	18	13	20	15	12	-8	2
O=C(OCC12CC3CC(CC(C3)C1)C2)c1ccc(NCc2cc(O)ccc2O)cc1	80*	65	78*	18	85*	73*	68*	38*	66*	79*	99*
O=C(NC1CCN(Cc2ccccc2)CC1)c1ccc(S(=O)(=O)NCc2ccco2)cc1	48*	23	54	-25	11	12	20	24	-12	6	22
CCCc1cc(=O)oc2cc(C)cc(OCC(=O)N3CCC(C(=O)O)CC3)c12	10	12	55	-11	2	25	19	-3	12	.	.
Cc1ccc(NC(=O)c2cc3ccccc3o2)cc1S(=O)(=O)N(C)C	-52	-143	-121	-105	-87	-78	.	.	.	.	.
CNC(=S)N/N=C/c1c(C(=O)OC)cnn1-c1ccc(F)cc1F	36	9	7	-2	15	21	.	.	.	.	.
Clc1ccc(-n2ncc3c(NCCN4CCOCC4)ncnc32)cc1	56*	43	54	42	37	58	66*	18	59*	-29	48*
C[C@H]1[C@@H](c2ccccc2)OC(O)([C@H](Cc2ccccc2)NC(=O)OC(C)(C)C)CN1C (stereo partly specified)	16	.	.	.	.	.	.	.	.	.	.
Cc1ccc2c(c1)N(CCCC(=O)N(C)Cc1ccccc1F)C(=O)CO2	11	.	.	.	5	.	.	.	.	.	.
COc1cc(OC)cc(C(=O)/C=C2\Sc3ccccc3N2C)c1	-25	-23	-15	15	-38	7	.	.	.	.	.
CCCCOC(=O)c1[nH]c2c(c1C)C(=O)CC(c1cc(OC)c(OC)c(OC)c1)C2 (stereo unspecified)	71*	28	52	31	3	41	60*	24	12	12	63*
OCCC1CN(Cc2cc(F)ccc2F)CCN1CCCc1ccccc1 (stereo unspecified)	-15	0	53	-36	9	10	13	18	-40	.	.
NC(=O)c1ccccc1OCC(=O)N1CCC(Cc2ccccc2)CC1	64*	27	53	17	7	5	46*	17	27*	6	39*
COc1cc(/C=N/NC(=O)c2cc(-c3ccccc3)nc3ccccc23)ccc1O	10	-3	59*	3	-14	-4	11	15	-98	.	.
Cc1cc(C)c(CN2CCN(C(=O)Cn3cnc4c(NCc5ccccc5)ncnc43)CC2)c(C)c1	80*	47	60*	33	5	15	67*	42*	39*	9	70*
COC(=O)C12OCC34C(CC5C(C)=C(O)C(=O)CC5(C)C3C(O)C1O)OC(=O)C(OC(=O)C=C(C)C)C24 (stereo unspecified)	93*	97*	91*	96*	83*	94*	95*	76*	105*	12	86*
c1ccc2c(-c3cnc4cccnn34)cncc2c1	-6	2	.	-55	10	17	.	.	.	.	.
CC(NCc1ccc(OCC(N)=O)cc1)C12CC3CC(CC(C3)C1)C2 (stereo unspecified)	-8	13	51	-4	2	-3	34	12	-20	.	.
SMILES	COUP-TFII inh	LRH-1 inv ag	Gli-Sufu antag	NCOA1 inh	SRC2 inh	NCOA3 inh	Gli antag conf	SufuKO cytotox	Wnt3a cs	VP16 Luc counter	NR2F2 inh conf
CCOC(=O)C(C)/C(C)=N\Nc1ccc([N+](=O)[O-])cc1[N+](=O)[O-] (stereo unspecified)	17	-4	41	-41	18	3	.	.	.	.	.
CC(=O)c1cc(-c2cccc(C#N)c2)c(=O)n2c1CCC2	4	.	.	.	-26	.	.	.	.	.	.
CCCn1c(-c2cccs2)nc2c1c(=O)[nH]c(=O)n2Cc1ccccc1	8	-8	12	-1	-1	11	.	.	.	.	.
Cc1cnc(NC(=O)CSc2ccc(Cl)cc2)s1	-5	-6	3	4	-28	-1	.	.	.	.	.
NC(=O)c1c(-c2ccc(Cl)cc2Cl)csc1NC(=O)Cc1ccccc1	73*	15	56*	8	10	13	62*	21	6	-23	54*
COc1ccc2c(c1)N(C)/C(=C/c1cccc[n+]1C)S2	56*	41	80*	21	-5	38	84*	36*	29*	-4	21
CCOC(=O)c1c(NC(=S)Nc2ccccc2)sc(C)c1C	3	5	-8	-11	6	5	.	.	.	.	.
COc1cc(NC(=S)NCCN2CCOCC2)cc(OC)c1OC	12	3	51	-6	15	3	24	3	2	.	.
O=C(NNC(=O)c1cccc(Cl)c1)NNC(=O)c1cccc(Cl)c1	-3	-18	53	-3	14	-10	12	-12	-12	.	.
CCOc1ccc(-n2c(-c3ccc(Br)cc3)c[n+]3c2CCCCC3)cc1	25	54	86*	11	16	42	88*	46*	23	.	.
COC(=O)C1=C(C)N(Cc2cccc(C(F)(F)F)c2)C(=NCc2ccccc2C(F)(F)F)NC1c1cccc(F)c1 (stereo unspecified)	3	.	.	.	-11	.	.	.	.	.	.
